PubChem BioAssay
Activity calls are given as the source filed them. Unless noted, how the calls were made is not given here.

How the values were obtained:
[1] = system: Wnt5a (protein binding on small-molecule microarray); test: Wnt5a binders on small-molecule microarray, primary screen, biophysical, 635/667 nm fluorescence (AID 1142); conditions: 635 nm fluorescence, higher = more signal;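 further: fluorescence read at 667 nm with signal to noise per printed feature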
[2] = cell viability in Huh7 cells, primary screen, cytotoxicity control for HCV replication inhibitor project, CellTiter-Glo luminescence, basal, 48 h (AID 1143); conditions: Huh7 HCV replicon, higher = more signal, called active from +8 up or from −8 down;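 further: Huh7 hepatoma cells carrying a hepatitis C replication reporter with no stimulus; test concentration not given here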
[3] = P. aeruginosa biofilm formation inhibitors, primary screen, PAO1 strain, BacTiter-Glo luminescence, LB-PBS (AID 1144); conditions: 12 h, higher = more signal
[4] = CREB reporter modulators without forskolin, primary screen, cell-based, PC12, CRE-LacZ reporter, unstimulated (AID 1145); conditions: no forskolin, luminescence, 4.5 h, higher = more signal, called active from +8 up or from −8 down
[5] = CREB reporter modulators under forskolin, primary screen, cell-based, PC12, CRE-LacZ reporter, forskolin-stimulated (AID 1146); conditions: luminescence, 4.5 h, higher = more signal, called active from +8 up or from −8 down;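 further: PC12 cells with 6xCRE LacZ reporter stimulated by forskolin 10 µM; beta-galactosidase reporter signal reflecting CREB driven transcription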
[6] = biological target: Streptavidin (Streptomyces avidinii) (UniProt P22629); test: streptavidin binders on small-molecule microarray, primary screen, artefact control for SMM compound annotation, biophysical, 635/667 nm fluorescence (AID 1147); conditions: streptavidin binding, higher = more signal;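 further: signal reflects streptavidin binding to arrayed compounds as a control protein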
Chain of Streptavidin (Streptomyces avidinii) (P22629 whole entry, looked up): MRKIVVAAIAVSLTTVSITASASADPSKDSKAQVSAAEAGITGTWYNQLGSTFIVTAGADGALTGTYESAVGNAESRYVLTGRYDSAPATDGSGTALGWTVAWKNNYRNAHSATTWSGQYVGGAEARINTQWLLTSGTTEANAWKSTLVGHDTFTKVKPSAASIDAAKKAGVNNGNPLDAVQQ

[7] = small-molecule binders of probe aInhba, primary screen, biochemical, small-molecule microarray, 635/667 nm fluorescence (AID 1148); conditions: higher = more signal;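 further: score merges 667nm spot fluorescence with signal-to-noise for antibody binding to printed compounds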
Torsin-1A (Homo sapiens) [8] = biological target: Torsin-1A (Homo sapiens) (UniProt O14656); test: torsin A binders from cell lysate, primary screen, small-molecule microarray, wild-type, 635/667 nm (AID 1149); conditions: COS7 hTOR1A-WT lysate, 635 nm fluorescence, higher = more signal
Chain of Torsin-1A (Homo sapiens) (O14656 whole entry, looked up): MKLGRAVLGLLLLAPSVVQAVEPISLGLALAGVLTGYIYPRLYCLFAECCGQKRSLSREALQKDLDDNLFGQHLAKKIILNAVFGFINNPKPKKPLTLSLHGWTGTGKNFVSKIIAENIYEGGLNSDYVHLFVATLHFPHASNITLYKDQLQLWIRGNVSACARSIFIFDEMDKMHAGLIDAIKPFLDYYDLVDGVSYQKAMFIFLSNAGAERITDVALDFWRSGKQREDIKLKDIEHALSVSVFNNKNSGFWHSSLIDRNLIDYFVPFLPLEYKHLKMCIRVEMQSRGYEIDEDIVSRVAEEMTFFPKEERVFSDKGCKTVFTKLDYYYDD

Torsin-1A (Homo sapiens) [9] = biological target: Torsin-1A (Homo sapiens) (UniProt O14656); test: small-molecule binders of mutant TOR1A in lysate, primary screen, cell lysate, small-molecule microarray, COS7 lysate, 635/667 nm fluorescence (AID 1150); conditions: COS7 hTOR1A mutant lysate, 635 nm fluorescence, higher = more signal;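 further: score pools 667 nm emission and signal to noise measuring lysate protein binding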
[10] = system: Sonic hedgehog protein (Shh); test: small-molecule binders of Shh protein, primary screen, biochemical, small-molecule microarray, 635/667 nm fluorescence (AID 1151); conditions: small-molecule microarray binding, 635 nm fluorescence; higher = more signal;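 further: Shh protein binding to compounds spotted on small-molecule microarray slides; score combines spot fluorescence intensity with signal-to-noise across triplicate slides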
[11] = E. coli DRC41 culture turbidity changes, primary screen, E. coli filamentation inducer project, strain DRC41, OD650, 48 h (AID 1152);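 further: E. coli MC1000 strain DRC41 lacking acrAB efflux pump and sulA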; conditions: E. coli DRC41 (acrAB sulA), higher = more signal, called active from +8 up or from −8 down
[12] = small-molecule binders of probe aLefty1, primary screen, biochemical, small-molecule microarray, 635/667 nm fluorescence (AID 1153); conditions: higher = more signal;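 further: score merges spot fluorescence with signal-to-noise ratio from the scanned slide images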
[13] = PSAC antagonists in infected red cells, primary screen, cell-based, P. falciparum Indochina, OD700, 1 h (AID 1154); conditions: P. falciparum Indochina infected RBC osmotic lysis, higher = more signal, called active from +8 up or from −8 down
[14] = PSAC antagonists in infected red cells, primary screen, cell-based, P. falciparum Indochina, OD700, 2 h (AID 1155);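 further: lysis reports solute entry through the parasite surface anion channel PSAC; channel blockers reduce lysis of infected cells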; conditions: P. falciparum Indochina infected erythrocytes, osmotic lysis OD700; higher = more signal, called active from +8 up or from −8 down
[15] = osmotic lysis modulators in infected erythrocytes, primary screen, PSAC antagonist project, cell-based, P. falciparum Indochina, OD700, 3 h (AID 1156); conditions: higher = more signal, called active from +8 up or from −8 down
[16] = PSAC antagonists in infected red cells, primary screen, cell-based, P. falciparum Indochina, OD700, 18 h (AID 1157); conditions: P. falciparum Indochina infected erythrocytes, osmotic lysis OD700, 18 h; higher = more signal, called active from +8 up or from −8 down
[17] = modulators of S6 phosphorylation in cells, primary screen, cell-based, A549, cytoblot, luminescence, serum-stimulated (AID 1158); conditions: A549 phospho-S6 cytoblot, 5 h, higher = more signal;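 further: serum-stimulated A549 lung adenocarcinoma cells; signal is phosphorylated S6 detected by cytoblot immunostaining with HRP secondary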
[18] = biological target: NADPH oxidase 2 (Homo sapiens) (UniProt P04839); test: NOX2-dependent H2O2 signal modulators, primary screen, NOX inhibitor project, cell-based, HEK293-NOX2, PMA-stimulated, Amplex Red fluorescence (AID 1159); conditions: 45 min, higher = more signal, called active from +8 up or from −8 down; further: test concentration not given here
Chain of NADPH oxidase 2 (Homo sapiens) (P04839 whole entry, looked up): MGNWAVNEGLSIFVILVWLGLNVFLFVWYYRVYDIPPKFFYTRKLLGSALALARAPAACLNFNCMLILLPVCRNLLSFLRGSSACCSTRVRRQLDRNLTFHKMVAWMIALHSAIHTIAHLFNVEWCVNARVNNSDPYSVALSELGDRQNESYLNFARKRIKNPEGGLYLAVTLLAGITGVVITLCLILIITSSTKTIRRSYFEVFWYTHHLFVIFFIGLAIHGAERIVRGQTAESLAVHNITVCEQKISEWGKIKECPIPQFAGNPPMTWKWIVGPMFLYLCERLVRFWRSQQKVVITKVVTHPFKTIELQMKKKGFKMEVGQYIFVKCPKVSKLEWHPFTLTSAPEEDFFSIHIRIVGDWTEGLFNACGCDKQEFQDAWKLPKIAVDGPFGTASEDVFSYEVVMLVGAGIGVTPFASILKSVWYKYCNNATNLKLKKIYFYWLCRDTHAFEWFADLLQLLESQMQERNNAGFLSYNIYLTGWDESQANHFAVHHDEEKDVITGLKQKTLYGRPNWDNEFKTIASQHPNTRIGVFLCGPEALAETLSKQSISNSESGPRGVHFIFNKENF

[19] = biological target: NADPH oxidase 4 (Homo sapiens) (UniProt Q9NPH5); test: NOX4-dependent H2O2 signal modulators, primary screen, NOX inhibitor project, cell-based, HEK293-NOX4, tetracycline-induced, Amplex Red fluorescence (AID 1160); conditions: 45 min, higher = more signal, called active from +8 up or from −8 down
Chain of NADPH oxidase 4 (Homo sapiens) (Q9NPH5 whole entry, looked up): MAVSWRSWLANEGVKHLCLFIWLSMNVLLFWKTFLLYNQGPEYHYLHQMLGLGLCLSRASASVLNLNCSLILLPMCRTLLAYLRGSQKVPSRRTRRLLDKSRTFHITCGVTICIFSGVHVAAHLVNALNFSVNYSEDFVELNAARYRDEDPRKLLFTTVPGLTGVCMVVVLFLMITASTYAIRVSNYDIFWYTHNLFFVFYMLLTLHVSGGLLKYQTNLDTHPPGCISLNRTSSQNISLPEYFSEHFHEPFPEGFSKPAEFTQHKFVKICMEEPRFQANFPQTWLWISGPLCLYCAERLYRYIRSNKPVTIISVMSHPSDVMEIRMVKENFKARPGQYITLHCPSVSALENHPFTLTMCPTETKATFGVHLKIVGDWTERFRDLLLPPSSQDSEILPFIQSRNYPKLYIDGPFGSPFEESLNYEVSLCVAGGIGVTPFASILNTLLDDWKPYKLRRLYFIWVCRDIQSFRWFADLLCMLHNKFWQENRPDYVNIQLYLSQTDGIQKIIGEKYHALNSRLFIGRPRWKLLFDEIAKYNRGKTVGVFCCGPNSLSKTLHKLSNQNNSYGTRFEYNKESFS

[20] = biological target: NADPH oxidase 5 (Homo sapiens) (UniProt Q96PH1); test: NOX5-dependent H2O2 signal modulators, primary screen, NOX inhibitor project, cell-based, HEK293-NOX5, Amplex Red fluorescence (AID 1161); conditions: HEK293-NOX5, ionomycin, 45 min, higher = more signal
Chain of NADPH oxidase 5 (Homo sapiens) (Q96PH1 whole entry, looked up): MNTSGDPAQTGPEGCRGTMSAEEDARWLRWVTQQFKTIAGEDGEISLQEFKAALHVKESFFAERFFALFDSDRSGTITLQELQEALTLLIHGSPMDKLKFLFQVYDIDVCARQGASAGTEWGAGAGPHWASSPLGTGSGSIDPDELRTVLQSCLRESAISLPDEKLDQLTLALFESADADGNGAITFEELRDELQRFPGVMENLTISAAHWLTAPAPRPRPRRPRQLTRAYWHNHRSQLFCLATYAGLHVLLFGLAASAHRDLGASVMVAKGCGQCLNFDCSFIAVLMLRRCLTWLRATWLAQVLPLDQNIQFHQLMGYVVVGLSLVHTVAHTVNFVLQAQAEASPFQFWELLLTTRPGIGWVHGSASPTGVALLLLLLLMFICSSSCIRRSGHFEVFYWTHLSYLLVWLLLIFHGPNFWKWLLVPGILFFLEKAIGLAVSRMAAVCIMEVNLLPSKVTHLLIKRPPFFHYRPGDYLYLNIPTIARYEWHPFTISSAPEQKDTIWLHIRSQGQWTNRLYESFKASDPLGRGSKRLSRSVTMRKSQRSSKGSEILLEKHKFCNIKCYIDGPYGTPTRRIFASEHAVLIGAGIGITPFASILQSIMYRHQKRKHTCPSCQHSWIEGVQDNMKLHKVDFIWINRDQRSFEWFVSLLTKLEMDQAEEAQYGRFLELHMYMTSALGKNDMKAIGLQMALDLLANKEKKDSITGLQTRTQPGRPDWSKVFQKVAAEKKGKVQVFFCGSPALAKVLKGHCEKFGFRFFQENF

Structure (SMILES) | composite z-score [1] | z-score [2] | z-score [3] | z-score [4] | z-score [5] | composite z-score [6] | composite z-score [7] | composite z-score (Torsin-1A (Homo sapiens) [8]) | composite z-score (Torsin-1A (Homo sapiens) [9]) | composite z-score [10] | z-score [11] | composite z-score [12] | z-score [13] | z-score [14] | z-score [15] | z-score [16] | z-score [17] | z-score [18] | z-score [19] | z-score [20]
COc1ccc([Si](C)(C)[C@@H]2[C@@H](CCO)O[C@]3(C(=O)N(Cc4ccccc4)c4ccc(N5CCCCC5=O)cc43)[C@H]2C)cc1 | 0.271 | -8.08 (active) | -0.119 (inactive) | 8.84 (active) | -0.94 (inactive) | 0.583 | 0.0446 | -0.121 | 0.198 | 1.44 | 2.13 (inactive) | 0.0984 | 3.59 (inactive) | 1.19 (inactive) | -0.121 (inactive) | 0.231 (inactive) | 0.863 | -0.421 (inactive) | -0.278 (inactive) | 1.37
COc1ccc([Si](C)(C)[C@H]2[C@H](CCO)O[C@@]3(C(=O)N(Cc4cccc(N5CCOC5=O)c4)c4ccccc43)[C@@H]2C)cc1 | 0.217 | -5.72 (inactive) | -0.112 (inactive) | 0.907 (inactive) | -0.827 (inactive) | 0.71 | -0.0736 | -0.0637 | -0.217 | 1.47 | -0.286 (inactive) | -0.0917 | 31.7 (active) | 29.4 (active) | 1.37 (inactive) | 3.36 (inactive) | 0.469 | -1.96 (inactive) | 0.553 (inactive) | 0.479
C[N+](C)(C)CCCCCCNC(=O)[C@@H]1C[C@@H]2C(=O)NCC(=O)N2[C@@H]1c1ccc(O)cc1 | 0.0508 | -0.0464 (inactive) | -0.404 (inactive) | -0.532 (inactive) | -0.828 (inactive) | 1.44 | -0.0933 | 0.319 | 0.523 | 2.16 | 0.109 (inactive) | 0.0984 | 0.451 (inactive) | -0.196 (inactive) | -1.53 (inactive) | -0.238 (inactive) | -0.727 | 0.823 (inactive) | 0.899 (inactive) | -0.757
CC1CC/C=C\[C@H]2OC34C=CCN(Cc5ccccc5)C(=O)[C@H]3N(CCO)C(=O)[C@@H]4C2C(=O)O1 (stereo not given in full) | 0.478 | -0.273 (inactive) | 0.836 (inactive) | -0.0778 (inactive) | 0.151 (inactive) | -0.492 | -0.176 | 2.37 | 2.58 | -0.218 | 0.788 (inactive) | -0.0867 | 3.52 (inactive) | -0.133 (inactive) | 0.272 (inactive) | -0.18 (inactive) | -0.0144 | 1.66 (inactive) | 0.0441 (inactive) | 2.24
CC(C)NC(=O)[C@@]1(Cc2ccccc2I)c2ccccc2C(=O)N(Cc2ccccc2C(F)(F)F)[C@H]1c1ccc(CO)cc1 | 0.0851 | -1.7 (inactive) | 0.358 (inactive) | 0.856 (inactive) | -0.151 (inactive) | -0.503 | 0.225 | -0.158 | 0.644 | 0.66 | 0.267 (inactive) | 0.243 | 5.93 (inactive) | 1.82 (inactive) | 0.602 (inactive) | 1.19 (inactive) | -0.171 | 1.12 (inactive) | -0.213 (inactive) | 2.3
COc1ccc([Si](C)(C)[C@@H]2[C@@H](CC(=O)N(CCO)Cc3ccccc3)O[C@]3(C(=O)N(Cc4ccc(N5CCOC5=O)cc4)c4ccccc43)[C@H]2C)cc1 | 0.0838 | -5.01 (inactive) | 0.0675 (inactive) | 7.59 (inactive) | 0.331 (inactive) | 0.601 | 0.027 | 0.436 | 0.0783 | 1.95 | -1.02 (inactive) | -0.0891 | 8.87 (active) | 1.62 (inactive) | -0.248 (inactive) | 0.821 (inactive) | -0.16 | 0.566 (inactive) | 1.18 (inactive) | 3.4
COCC(=C=CC[C@@H](O)c1ccccc1OCCO)C[C@@H](O)COCc1ccccc1 | 0.561 | -1.43 (inactive) | -0.137 (inactive) | 8.9 (active) | -1.46 (inactive) | -0.236 | 0.799 | 1.26 | 0.717 | 0.709 | 2.01 (inactive) | 0.455 | 6.15 (inactive) | -0.29 (inactive) | 0.66 (inactive) | -1.22 (inactive) | 0.719 | 0.547 (inactive) | 1.31 (inactive) | -1.66
